Source: PubChem BioAssay (several laboratories)
NR5A2 inv ag – inverse agonists of human LRH-1 (NR5A2). HEK293T StAR-luciferase reporter, LRH-1 transfected, 24 h. inhibition, % at 3.6 µM. 0.13% of 360,000 active;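 active = inhibition above the mean inhibition of all tested compounds plus 3 SD, cut at about 73% in these data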
COUP-TFII inh – blocks human COUP-TFII nuclear receptor | P24468 | HEK293T NGFI-A luciferase reporter, luminescence | inhibition, % at 8.6 µM | 0.7% of 370,000 active | AID 686940;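 active = inhibition above a per-plate cutoff, mean inhibition of test wells between control levels plus 3 SD, cut at about 38% in these data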;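 note: cells cotransfected with COUP-TFII expression vector driving the NGFI-A reporter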
Target sequence (P24468 whole entry, looked up): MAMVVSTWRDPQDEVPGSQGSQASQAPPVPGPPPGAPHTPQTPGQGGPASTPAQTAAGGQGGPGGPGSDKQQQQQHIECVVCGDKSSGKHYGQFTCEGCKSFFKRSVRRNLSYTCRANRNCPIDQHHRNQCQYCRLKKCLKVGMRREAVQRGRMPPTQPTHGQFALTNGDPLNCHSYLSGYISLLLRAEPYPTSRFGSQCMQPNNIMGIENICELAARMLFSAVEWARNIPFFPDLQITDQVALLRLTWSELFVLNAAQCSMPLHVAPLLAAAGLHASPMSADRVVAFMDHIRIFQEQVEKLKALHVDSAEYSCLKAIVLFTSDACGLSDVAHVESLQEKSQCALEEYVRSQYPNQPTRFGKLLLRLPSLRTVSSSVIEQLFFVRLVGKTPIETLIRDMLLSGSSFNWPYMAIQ
NCOA1 inh – inhibitors of human steroid receptor coactivator 1 (SRC1); inhibition, % at 3.6 µM; Q15788; AID 588354; HEK293 GAL4-SRC1 luciferase reporter, luminescence; 0.12% of 360,000 active;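 active = inhibition above the campaign mean plus 3 SD, with each screening campaign given its own cutoff, cut at about 60% in these data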
SRC2 inh – inhibits human steroid receptor coactivator 2 | Q15596 | HEK293 GAL4-SRC2 luciferase reporter, luminescence | 0.17% of 370,000 active | inhibition, % at 9 µM;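 active = inhibition above the mean inhibition of all tested compounds plus 3 SD, set per campaign, cut at about 52% in these data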
Gli-Sufu antag – antagonists of Gli-Sufu signaling; Sufu-KO-LIGHT fibroblasts, Gli luciferase reporter luminescence; inhibition, % at 5 µM; 0.74% of 340,000 active; AID 588413;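 active = inhibition above about 55%, limit read from the data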
NCOA3 inh – inhibits human SRC3 coactivator; inhibition, % at 3.6 µM; HEK293 GAL4-SRC3 luciferase reporter, luminescence; Q9Y6Q9; 0.17% of 360,000 active;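 active = inhibition above a per-campaign cutoff, the mean of all compounds plus 3 SD, cut at about 60% in these data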;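 note: higher means less SRC3-driven luciferase light from the GAL4 reporter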
Gal4-VP16 ctr – inhibits VP16 reporter, flagging COUP-TFII antagonist hits | shares compounds with COUP-TFII inh | HEK293 Gal4-VP16 luciferase reporter, luminescence | inhibition, % at 8.5 µM | 25% of 2,500 active; in the data active = inhibition above about 13%
NR2F2 inh conf – confirmation of human COUP-TFII (NR2F2) inhibitors; shares compounds with COUP-TFII inh; HEK293 NGFI-A luciferase reporter, luminescence; inhibition, % at 8.5 µM; 45% of 2,500 active; AID 687008;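 active = mean inhibition over three repeats above a set limit taken from the earlier primary screen, cut at about 38% in these data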
Of the large screens only hits and unclear results are named; the others gave an inactive call (follow-up assays come after a bar, where shown). Shown are actives, neighbours in structure and some others; about 1.3% of the full set was active somewhere.

COc1ccc(-c2cc3nc(NCc4ccc(N(C)C)cc4)n(C)c(=O)c3s2)cc1OC	COUP-TFII inh 39 (no result: Gli-Sufu antag) | Gal4-VP16 ctr inactive | NR2F2 inh conf 56
O=S1(=O)C=CCN1Cc1cn(Cc2ccccc2)nn1	none (no result: NR5A2 inv ag, NCOA1 inh, Gli-Sufu antag, NCOA3 inh)
Cc1ccc(NC2=C/C(=N/S(=O)(=O)c3cccs3)c3ccccc3C2=O)cc1C	none
COc1cccc2c1C(=O)c1c(O)c3c(c(O)c1C2=O)CC(O)(C(=O)CO)CC3OC1CC(N(C)C)C(O)C(C)O1 (stereo unspecified)	NR5A2 inv ag 97, COUP-TFII inh 45, NCOA1 inh 79, SRC2 inh 58, Gli-Sufu antag 85, NCOA3 inh 85 | Gal4-VP16 ctr 28 | NR2F2 inh conf inactive
O=C(Nc1ccn(Cc2ccccc2F)n1)c1ccc(COc2ccccc2Cl)cc1	COUP-TFII inh 61 | Gal4-VP16 ctr inactive | NR2F2 inh conf inactive
Oc1ccccc1-c1cc(C(F)(F)C(F)F)nc(-c2ccccc2)n1	none
Cc1ccc(NC2=C(Cl)C(=O)OC2OC(C)C)c(C)c1 (stereo unspecified)	none
COC(=O)c1c(C)n(-c2ccccc2)c2ccc(O)cc12	none
Cc1ccc(NC(=O)c2cc(-c3cc(Cl)ccc3C)n[nH]2)cc1NS(C)(=O)=O	COUP-TFII inh 50 (no result: Gli-Sufu antag) | Gal4-VP16 ctr inactive | NR2F2 inh conf 41
COCc1ccc(C(=O)N2CCC(CCC(=O)Nc3cccc(C)c3)CC2)s1	COUP-TFII inh 40.1 | Gal4-VP16 ctr 30.2 | NR2F2 inh conf inactive
COc1cccc(S(=O)(=O)NCc2ccc(C(=O)Nc3ccc(Cl)c(Cl)c3)cc2)c1	COUP-TFII inh 64 | Gal4-VP16 ctr inactive | NR2F2 inh conf inactive
CC(=O)c1ccc(NC(=O)CSc2nnc(Cn3cnc4ccccc43)o2)cc1	none
Cc1cccc(-n2nc(C(=O)c3ccco3)cc(-c3nc4ccccc4[nH]3)c2=N)c1	none
CCCCCCCCN1C(=O)[C@@H](CC(=O)NCCC(C)C)C[C@@]2(C(=O)OC)C1=C[C@H](COCc1ccccc1)O[C@@H]2C	none (no result: NR5A2 inv ag, NCOA1 inh, Gli-Sufu antag, NCOA3 inh)
Cc1cc(=O)[nH]c(SCC(=O)Nc2cccc(Cl)c2F)n1	none (no result: NR5A2 inv ag, NCOA1 inh, Gli-Sufu antag, NCOA3 inh)
COc1ccccc1-c1cc2nc(C)c(CCC(=O)NCc3ccc(F)cc3)c(C)n2n1	none
Cc1cc(C)n(-c2ccc(C(=O)Nc3ccc(C)c(S(=O)(=O)N(C)C)c3)cc2)n1	COUP-TFII inh 48.4 | Gal4-VP16 ctr inactive | NR2F2 inh conf inactive
Cn1cc(/C=C/c2cc[n+](C)cc2)c2cc(Cl)ccc21	COUP-TFII inh 59 | Gal4-VP16 ctr inactive | NR2F2 inh conf inactive
COC(=O)C1CN(Cc2ccc(F)cc2)CCS(=O)(=O)N1Cc1cn(Cc2ccc(Cl)cc2)nn1 (stereo unspecified)	none (no result: NR5A2 inv ag, NCOA1 inh, Gli-Sufu antag, NCOA3 inh)
COc1ccc(S(=O)(=O)NCc2ccc(C(=O)N3CCN(Cc4ccccc4)CC3)cc2)cc1	none
c1ccc2c(c1)CCN(c1ncnc3c1[nH]c1ccccc13)C2	COUP-TFII inh 71, Gli-Sufu antag 79 | Gal4-VP16 ctr inactive | NR2F2 inh conf 76
Cc1ccc(C(=O)Nc2ccc(S(=O)(=O)NCc3ccco3)cc2)cc1	none
COc1ccc2c3c([nH]c2c1)[C@]1(CCNC=O)Nc2ccccc2C1=NCC3	none (no result: NR5A2 inv ag, NCOA1 inh, SRC2 inh, Gli-Sufu antag, NCOA3 inh)
COc1ccc(C(=O)N2CCN(Cc3ccccc3C(F)(F)F)CC2)cc1	COUP-TFII inh 80 | Gal4-VP16 ctr inactive | NR2F2 inh conf inactive
Cc1c(CN2CCC(C(=O)Nc3ccc(Oc4ccccc4)nc3)CC2)cnn1C	none
N#CN1CCC(NS(=O)(=O)c2cccc(C(F)(F)F)c2)CC1	none (no result: NR5A2 inv ag, NCOA1 inh, SRC2 inh, Gli-Sufu antag, NCOA3 inh)
O=C(NC1CCCc2c1cnn2-c1ccccc1F)c1ccccn1 (stereo unspecified)	none
CC1CC(C)C(=O)C(C(CC2CC(=O)NC(=O)C2)OC(=O)CC(=O)c2ccccc2)C1 (stereo unspecified)	NR5A2 inv ag 98, COUP-TFII inh 71, NCOA1 inh 80, SRC2 inh 54, NCOA3 inh 85 | Gal4-VP16 ctr inactive | NR2F2 inh conf 50
CCOC(=O)C1CCN(S(=O)(=O)c2ccc3c(c2)N(C(C)=O)CC(C)S3)CC1 (stereo unspecified)	COUP-TFII inh 49 | Gal4-VP16 ctr inactive | NR2F2 inh conf inactive
Cc1ccc(NC(=O)c2cc(S(=O)(=O)NCCC3=CCCCC3)ccc2F)cc1F	COUP-TFII inh 40 | Gal4-VP16 ctr inactive | NR2F2 inh conf 40
CCOC(=O)[C@@]12CCCC3=C1N(CCC3)C(=O)[C@H]2CC(=O)NCCC(C)C	none (no result: NR5A2 inv ag, NCOA1 inh, Gli-Sufu antag, NCOA3 inh)
CCOC(=O)c1ccc(N2C(=O)c3n[nH]c(C)c3C2c2ccco2)cc1 (stereo unspecified)	none
C=CCn1c(SCc2c(C)noc2C)nc2cc(C(=O)O)ccc2c1=O	none
CCOc1ccccc1-n1c(SCC(=O)Nc2ccccc2C(=O)O)nc2ccccc2c1=O	COUP-TFII inh 56 | Gal4-VP16 ctr 23 | NR2F2 inh conf inactive
COc1cccc(C(=O)N2CCN(Cc3ccccc3C(F)(F)F)CC2)c1	none
CCOC(=O)[C@@]12CCCC3=C1N(CCC3)C(=O)[C@H]2CC(=O)NCc1cccs1	none (no result: NR5A2 inv ag, NCOA1 inh, Gli-Sufu antag, NCOA3 inh)
COc1ccccc1-n1c(SCC(=O)Nc2cc(C)on2)nc2c([nH]c3ccccc32)c1=O	none
COc1ccc(CN2CCC(C(=O)Nc3ccc(Oc4ccccc4)nc3)CC2)cc1F	COUP-TFII inh 48 | Gal4-VP16 ctr inactive | NR2F2 inh conf inactive
S=C(Nc1cc(Cl)cc(Cl)c1)NC(c1ccccc1)c1ccccc1	COUP-TFII inh 57 (no result: NR5A2 inv ag, NCOA1 inh, SRC2 inh, Gli-Sufu antag, NCOA3 inh) | Gal4-VP16 ctr inactive | NR2F2 inh conf inactive
O=C(N/N=C/c1sc(N2CCOCC2)nc1-c1ccccc1)c1cccc(S(=O)(=O)N2CCOCC2)c1	NR5A2 inv ag 75, COUP-TFII inh 54, NCOA1 inh 66, NCOA3 inh 72 | Gal4-VP16 ctr inactive | NR2F2 inh conf 50
COc1ccc(/C=C/C(=O)C(C(N)=O)=C2SCCS2)cc1	none
COc1cc(OC)cc(-c2cc3nc(C)c(CCC(=O)NCc4ccccc4)c(C)n3n2)c1	COUP-TFII inh 58, SRC2 inh 77 | Gal4-VP16 ctr 29 | NR2F2 inh conf 47
Cc1cc(C)n(-c2ccc(C(=O)Nc3ccc(S(=O)(=O)NCc4ccco4)cc3)cc2)n1	COUP-TFII inh 75.5 | Gal4-VP16 ctr 23.7 | NR2F2 inh conf 70.9
COc1cc(OC)c(OC)cc1CNc1cc(C)ccc1OC	COUP-TFII inh 39 | Gal4-VP16 ctr inactive | NR2F2 inh conf inactive
Cc1ccc(NC(=O)c2ccc(OC(F)(F)F)cc2)cc1S(=O)(=O)N(C)C	COUP-TFII inh 54.7 | Gal4-VP16 ctr inactive | NR2F2 inh conf inactive
C[C@H]1O[C@@H](O[C@H]2[C@@H](O)C[C@H](O[C@H]3[C@@H](O)C[C@H](O[C@H]4CC[C@@]5(C)[C@H](CC[C@@H]6[C@@H]5C[C@@H](O)[C@]5(C)[C@@H](C7=CC(=O)OC7)CC[C@]65O)C4)O[C@@H]3C)O[C@@H]2C)C[C@H](O)[C@@H]1O	NR5A2 inv ag 102, COUP-TFII inh 80, NCOA1 inh 87, SRC2 inh 61, NCOA3 inh 91 | Gal4-VP16 ctr 48 | NR2F2 inh conf 77
